Results from PubChem BioAssay (NCI).
The panel holds about 83,000 compounds, 20% with a hit somewhere; the sample as a whole holds those more often.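 Interpretation: 100, growth as untreated; towards 0, rising growth inhibition; 0, no net growth; 0 to -100, cell death. Compounds scoring below 10 were considered active.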 Calls of active or inactive are those of the source.

Tests used:
Experiment in all cases: NCI-60 one-dose screen, 48 h (100 = growth as untreated, 0 = no growth, -100 = all killed)
Conditions in all cases: 10 µM unless noted
T-47D breast = tested on: T-47D breast
BT-549 breast = tested on: BT-549 breast
MDA-MB-435 melanoma = tested on: MDA-MB-435 melanoma
SW-620 colon = tested on: SW-620 colon
MCF7 breast = tested on: MCF7 breast
HCT-116 colon = tested on: HCT-116 colon
HCC-2998 colon = tested on: HCC-2998 colon
KM12 colon = tested on: KM12 colon

Measured: growth

COc1cc(OCc2cccc(Br)c2C)cc(OC)c1C=O
inactive: T-47D breast 37.8% | BT-549 breast 70.9% | MDA-MB-435 melanoma 87.8% | SW-620 colon 88.6% | MCF7 breast 63.9% | HCT-116 colon 68% | HCC-2998 colon 96.5% | KM12 colon 94.5%

O=S(=O)(NCCCNc1nccc(-c2c(-c3ccc(F)c(O)c3)nc3sccn23)n1)c1ccccc1
inactive: T-47D breast 64.8% | BT-549 breast 91.1% | MDA-MB-435 melanoma 29.3% | SW-620 colon 56.2% | MCF7 breast 58.5% | HCT-116 colon 30.6% | HCC-2998 colon 78.2% | KM12 colon 64.6%

COc1cc(-c2nc3sccn3c2-c2ccnc(NCCNS(=O)(=O)c3ccccc3)n2)ccc1F
inactive: T-47D breast 14.3% | BT-549 breast 67.8% | MDA-MB-435 melanoma 26% | SW-620 colon 86.4% | MCF7 breast 37.9% | HCT-116 colon 42.6% | HCC-2998 colon 96.5% | KM12 colon 17.1%

CC(=O)N1N=C(c2ccc(Nc3nc(Nc4ccccc4)nc(Nc4ccccc4)n3)cc2)CC1c1ccccc1 (centres undefined)
inactive: T-47D breast 46.5% | BT-549 breast 87.2% | MDA-MB-435 melanoma 101% | SW-620 colon 99% | MCF7 breast 67.5% | HCT-116 colon 77.1% | HCC-2998 colon 99.2% | KM12 colon 89.6%

Nc1n[nH]c2cccc(C#Cc3cccc(NC(=O)c4cc(F)cc(C(F)(F)F)c4)c3)c12
inactive: T-47D breast 67.3% | BT-549 breast 79.6% | MDA-MB-435 melanoma 71.2% | SW-620 colon 62.5% | MCF7 breast 68.4% | HCT-116 colon 29.9% | HCC-2998 colon 70.8% | KM12 colon 83.3%

COC(=O)CC[C@H](C)[C@H]1CC[C@H]2[C@@H]3CC[C@@H]4CC5(CC[C@]4(C)[C@H]3CC(=O)[C@]12C)Nc1ccccc1NC5=NC(C)(C)C (some centres undefined)
inactive: T-47D breast 82.3% | BT-549 breast 95.4% | MDA-MB-435 melanoma 85.1% | SW-620 colon 69.7% | MCF7 breast 58.5% | HCT-116 colon 28.3% | HCC-2998 colon 107% | KM12 colon 83%

O=S(=O)(NCCNc1nccc(-c2c(-c3ccc(F)c(O)c3)nc3occn23)n1)c1ccc(Cl)cc1
inactive: T-47D breast 92.3% | BT-549 breast 107% | MDA-MB-435 melanoma 38.6% | SW-620 colon 112% | MCF7 breast 71.6% | HCT-116 colon 60.9% | HCC-2998 colon 102% | KM12 colon 84%

CCN1CCN(C(=O)[C@]23CCC(C)(C)C[C@@H]2C2=CC[C@@H]4[C@@]5(C)CCC(=O)C(C)(C)[C@@H]5CC[C@@]4(C)[C@]2(C)CC3)CC1
inactive: T-47D breast 56.4% | BT-549 breast 58.6% | MDA-MB-435 melanoma 33.9% | SW-620 colon 31.8% | MCF7 breast 39.9% | HCT-116 colon 19.1% | HCC-2998 colon 62.8% | KM12 colon 41.2%

CCOC(=O)n1ccn(C)c1=S
inactive: BT-549 breast 98.7% | MDA-MB-435 melanoma 102% | SW-620 colon 111% | MCF7 breast 102% | HCT-116 colon 94.4% | HCC-2998 colon 106% | KM12 colon 101%
active: T-47D breast -28.3%

O=[N+]([O-])c1ccc(O)cc1Br
inactive: T-47D breast 96.8% | BT-549 breast 91.2% | MDA-MB-435 melanoma 100% | SW-620 colon 104% | MCF7 breast 92.9% | HCT-116 colon 95.4% | HCC-2998 colon 103% | KM12 colon 101%

O=C(OC(CO)C(=O)NC12CC3CC(CC(C3)C1)C2)c1ccc(Cl)cc1 (centres undefined)
inactive: T-47D breast 92.8% | BT-549 breast 106% | MDA-MB-435 melanoma 94.6% | SW-620 colon 101% | MCF7 breast 91.8% | HCT-116 colon 90.9% | HCC-2998 colon 113% | KM12 colon 111%

CN(C)c1ccc(C(=O)OCCCCCCl)cc1
inactive: T-47D breast 82% | BT-549 breast 94.1% | MDA-MB-435 melanoma 96.6% | SW-620 colon 99.9% | MCF7 breast 95.1% | HCT-116 colon 96.7% | HCC-2998 colon 98.4% | KM12 colon 97%

O=C(Nc1cccc(-c2ccc(N3CCOCC3)nn2)c1)Nc1cccc(C(F)(F)F)c1
inactive: BT-549 breast 40.9% | MDA-MB-435 melanoma 69.7% | SW-620 colon 110% | MCF7 breast 55.3% | HCT-116 colon 68.2% | HCC-2998 colon 109% | KM12 colon 55.5%
active: T-47D breast 8.63%

Nc1c(C(=O)Nc2ccncc2)sc2nc3c(cc12)C(O)CCC3 (centres undefined)
inactive: T-47D breast 74.3% | BT-549 breast 113% | MDA-MB-435 melanoma 101% | SW-620 colon 99.7% | MCF7 breast 93.8% | HCT-116 colon 83.4% | HCC-2998 colon 96.7% | KM12 colon 109%

COc1cc2ncnc(Nc3ccc(F)c(Cl)c3)c2cc1OCC(=O)N1CCN(c2ccccc2)CC1
inactive: T-47D breast 77.4% | BT-549 breast 106% | MDA-MB-435 melanoma 95.6% | SW-620 colon 101% | MCF7 breast 90% | HCT-116 colon 67.7% | HCC-2998 colon 97.8% | KM12 colon 102%

O=C(O)c1ccc(-n2cc(/C=N/Nc3ccccc3)c(-c3ccc(F)cc3F)n2)cc1
inactive: T-47D breast 35.4% | BT-549 breast 95.2% | MDA-MB-435 melanoma 45.9% | SW-620 colon 30.1% | MCF7 breast 41.6% | HCT-116 colon 37.7% | HCC-2998 colon 81.1% | KM12 colon 29.3%

CSc1nc2ncc([N+](=O)[O-])c(=O)n2[nH]1
inactive: T-47D breast 99.8% | BT-549 breast 104% | MDA-MB-435 melanoma 100% | SW-620 colon 101% | MCF7 breast 96.5% | HCT-116 colon 105% | HCC-2998 colon 107% | KM12 colon 103%

Nc1cnc(C(=O)NNc2nc3cc(F)ccc3n3cccc23)cn1
inactive: T-47D breast 35.5% | BT-549 breast 52.9% | MDA-MB-435 melanoma 38.9% | SW-620 colon 36% | MCF7 breast 16.6% | HCT-116 colon 36% | HCC-2998 colon 48.4% | KM12 colon 24.7%

C=C(C)[C@@H]1CCC[C@]2(COS(=O)(=O)c3ccc(C)cc3)CC[C@]3(C)[C@@H](CC[C@@H]4[C@@]5(C)CCCNC(C)(C)[C@@H]5CC[C@]43C)[C@@H]12
inactive: T-47D breast 59.6% | BT-549 breast 83.7%
active: MDA-MB-435 melanoma -25.3% | SW-620 colon -69.4% | MCF7 breast -32.6% | HCT-116 colon -82.8% | HCC-2998 colon -75.8% | KM12 colon -25.2%

CCN1C(=S)N(c2ccccc2)C2NC(=S)N(/N=C/C=C/c3ccccc3OC)C21 (centres undefined)
active: BT-549 breast 9.74% | MDA-MB-435 melanoma -31% | KM12 colon 7.72%
inactive: T-47D breast 66.7% | SW-620 colon 18.3% | MCF7 breast 16.7% | HCT-116 colon 10.5% | HCC-2998 colon 17.2%

c1cc2c(ccc3[nH]c(-c4ccc5[nH]ncc5c4)c4c(c32)CCCC4)n1
inactive: T-47D breast 38.9% | BT-549 breast 53.2% | MDA-MB-435 melanoma 68.9% | SW-620 colon 60.8% | MCF7 breast 23.3% | HCT-116 colon 38% | HCC-2998 colon 93.6% | KM12 colon 67.9%

COc1ccc(-c2cc(-c3cccnc3)nc3sc4c(=O)[nH]c(-c5ccc(Cl)cc5)nc4c23)cc1OC
inactive: T-47D breast 66.8% | BT-549 breast 91.1% | MDA-MB-435 melanoma 99.8% | SW-620 colon 92.2% | MCF7 breast 73.5% | HCT-116 colon 80.7% | HCC-2998 colon 105% | KM12 colon 99%

N#CC1=C(N)Oc2c(c(=O)[nH]c3ccc(Cl)cc23)C12C(=O)c1ccccc1C2=O
inactive: T-47D breast 98.2% | BT-549 breast 89% | MDA-MB-435 melanoma 92.6% | SW-620 colon 86.5% | MCF7 breast 96.4% | HCT-116 colon 95.7% | HCC-2998 colon 109% | KM12 colon 90.7%

N#Cc1nc(-c2ccccc2)oc1S(=O)(=O)N1CCN(c2ccccc2)CC1
inactive: T-47D breast 91.1% | BT-549 breast 90.8% | MDA-MB-435 melanoma 86.3% | SW-620 colon 64.1% | MCF7 breast 51.5% | HCT-116 colon 44.9% | HCC-2998 colon 102% | KM12 colon 104%

CCC(=C(c1ccc(OCCN2CCCCC2)cc1)c1ccc(OCCN2CCCCC2)cc1)c1ccc(Cl)cc1
active: T-47D breast -68.3% | BT-549 breast -91.7% | MDA-MB-435 melanoma -96.2% | SW-620 colon -84.1% | MCF7 breast -79.9% | HCT-116 colon -91.1% | HCC-2998 colon -87% | KM12 colon -84%

Cn1c(=O)c2nc(/C=C/c3ccccc3)c(=O)[nH]c2n(C)c1=S
inactive: T-47D breast 104% | BT-549 breast 110% | MDA-MB-435 melanoma 103% | SW-620 colon 98.9% | MCF7 breast 93.9% | HCT-116 colon 105% | HCC-2998 colon 106% | KM12 colon 104%

Nc1ncc(-c2ccc3ncnc(Nc4cccc(Cl)c4)c3c2)cn1
inactive: BT-549 breast 46.5% | MDA-MB-435 melanoma 55.6% | SW-620 colon 91.4% | MCF7 breast 24.2% | HCT-116 colon 66.4% | HCC-2998 colon 60.5% | KM12 colon 67.5%
active: T-47D breast -20.1%

Cc1ccc2c(n1)C(=O)C(Br)=C(CC(C)C)C2=O
inactive: T-47D breast 82% | BT-549 breast 99.4% | MDA-MB-435 melanoma 104% | SW-620 colon 64% | MCF7 breast 93.2% | HCT-116 colon 61.6% | HCC-2998 colon 105% | KM12 colon 99.3%
